# Compound activity from PubChem.
# IMPase inh: IMPase inhibition in cells; P97697; CHO-M1 cells, IP1 accumulation, HTRF TR-FRET ratio; inhibition (IP1 accumulation), % at 46.1 µM; 120,000 tested, under 10 active; AID 901; active means well fitted curve in the direction sought with a large enough effect in the signal ratio, not every such curve was filed as active; inconclusive means small, poorly fitted or top-dose-only effect, or a change in a side signal; inactive means no such curve, though single readings can be large or run the other way; the % refers to the signal ratio;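 further: cells stimulated with carbachol in lithium chloride buffer; plate controls were DMSO basal wells for no effect and reference inhibitor wells for full effect; higher means more IMPase inhibition seen as more IP1 and lower FRET ratio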
#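 Cellular IMPase inhibition is scored as a rise in cytosolic IP1, detected by competitive TR-FRET between d2-labelled IP1 and a europium anti-IP1 antibody. M1-expressing CHO cells were stimulated with carbachol for 30 min at 37C, with lithium (50 mM LiCl) present in the buffer.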
# IMPase Li inh: membrane-permeable IMPase blocker, potentiated with lithium | CHO-M1 cells, IP1 TR-FRET (IP-One), carbachol + lithium | Potency, µM (titrated, usually from 59.4 µM), for inactives: at the highest dose activity, negative = IMPase inhibition, usual class: inhibitors | 210,000 tested, 0.35% active | AID 1457;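 further: IP1 builds up when IMPase is blocked and the TR-FRET signal falls; potency means the concentration at half of the fitted maximal effect; plate controls were basal vehicle for no effect and high inhibitor control for full effect; nearly all actives have a fitted effect of over 50% in size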
#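 CHO cells stably expressing M1 receptor (2000/well, cultured 16–30 h) treated 30 min at 37C with compound plus low lithium. Cytosolic IP1 by TR-FRET (665/620 ratio and 620 channel) after 10 min lysis; AC50 by Hill fit.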
# 15-hLO-2 inh: inhibitors of human 15-lipoxygenase 2 (ALOX15B); O15296; Potency, µM (series often up to 57.1 µM), for the others: top-dose activity change, negative = inhibition, most hits filed as inhibitors; purified 15hLO-2, xylenol orange hydroperoxide absorbance; 110,000 tested, 0.56% active; further: potency means the concentration at half of the fitted maximal effect; nearly all actives have a fitted effect of over 60% in size
#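 Enzyme 50 nM, AA 45 uM, 25 mM Hepes pH 7.5 + 0.01% Triton X-100; cpd preinc 15 min RT, rxn 90 min RT; stop/detect with 200 uM XO + 300 uM Fe(II) in 50 mM H2SO4, 30 min; A573/A405.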
# ALOX12 inhib: blocks human 12-lipoxygenase activity; 150,000 tested, 0.12% active; purified 12-hLO, xylenol orange hydroperoxide absorbance; Potency, µM (top dose mostly 57.1 µM), inactives show at the highest dose activity change, negative = inhibition, actives largely listed as inhibitors; P18054; further: potency means the concentration at half of the fitted maximal effect; nearly all actives have a fitted effect of over 55% in size
#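 Purified human 12hLO (150 nM final) was preincubated with compounds for 15 min at room temperature in 25 mM Hepes pH 7.0, 0.01% Triton X-100, then reacted with 40 uM arachidonic acid for 30 min. Hydroperoxide was detected with ferrous iron/xylenol orange.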
# HPGD block: blocks human HPGD enzyme activity; purified HPGD, NADH fluorescence kinetic, PGE2 substrate; Potency, µM, for inactives: top-dose activity change, negative = inhibition, usual class: inhibitors; 150,000 tested, 4.3% active; active means well fitted inhibition curve with a large enough effect, not every such curve was filed as active; inconclusive means small, poorly fitted or top-dose-only effect, or another doubt; inactive means no such curve, though single readings can be large or run the other way; further: potency means the concentration at half of the fitted maximal effect
#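 NADH formation kinetics: reaction with 30 uM PGE2 and 1 mM NAD+ (final), 20 nM enzyme, Tris-HCl pH 8 with Tween 20, after 15 min compound preincubation at room temperature. Fluorescence change, last versus first of five reads.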
# PNC inhibitor: blocks assembly of the perinucleolar compartment. PC3M PTB-GFP, PNC prevalence imaging, 16 h; stronger effect = lower value. activity change (PNC), negative = inhibition, % at 10 µM. 140,000 tested, 3.1% active. AID 2417;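 active means readout at or below -70, meaning at least 70% loss of cells showing the perinucleolar compartment, a nuclear body marking cancer cells; inconclusive means readout between -30 and a set limit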;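 further: plate controls were DMSO wells for no effect and camptothecin positive control wells for full effect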
#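 Compounds are pinned in duplicate onto adhered PC3M cells stably expressing GFP-tagged PTB and incubated 16 h at 37 C. Cells are then fixed, nuclei stained with Hoechst, and PNC-positive cells counted.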
# An asterisk follows results filed as active; ? = inconclusive; . = no result given; [ ] = dose if it differs, or a comment. Hits are enriched below; roughly 5.4% of the tested compounds scored in any of these assays. Unless noted, the call rests on the fitted dose curve; in most records, active means well fitted curve in the direction sought with a large enough effect; inconclusive means small, poorly fitted or top-dose-only effect, or another doubt; inactive means no such curve, though single readings can be large; an effect the other way counts as inactive or inconclusive. Unless noted, on the % scale 0 is the no-effect control and ±100 the full control effect.
SMILES,IMPase inh,IMPase Li inh,15-hLO-2 inh,ALOX12 inhib,HPGD block,PNC inhibitor
COc1ccccc1NS(=O)(=O)c1ccc(OC)c(OC)c1,-4,22%[38.3 µM],-4%,1%,-5%,-28
CCCCn1c(SCC(=O)OCC)nc2c1c(=O)[nH]c(=O)n2C,-9,3%,.,2%,?,-119*
CC(C)OC(=O)CSc1n[nH]c(-c2cccnc2)n1,-2,-10%[38.3 µM],-1%,4%,16µM*,-7
O=C(O)c1ccc(C(=O)O)c(C(=O)c2ccccc2)c1,0,7%[38.3 µM],?,-3%,-14%,0
CC(/C=N/Nc1nc(C)cc(C)n1)=C\c1ccc(C(C)C)cc1,.,1%,.,-3%,-11%,-114*
CSc1nc(-c2ccc(Cl)cc2Cl)[nH]c(=O)c1C#N,.,0%,.,0%,2.5µM*,?
O=C(CCCCCN1C(=O)c2ccccc2C1=O)NC1CCCC1,2,-1%[38.3 µM],-2%,-4%,4.5µM*,-1
O=C(Nc1sc2c(c1C(=O)O)CCC2)c1ccco1,5,-23%[38.3 µM],-7%,1%,22µM*,-24
Cc1sc2ncnc(SCC(=O)N3CCCC3=O)c2c1C,-1,-24%[38.3 µM],2%,-3%,25µM*,-97*
COCCCN=C(c1ccco1)n1c(=S)nc(-c2ccco2)n(CCCOC)c1=S,4,18%[38.3 µM],?,-18%,28µM*,?
CC(C)Cn1c(Br)nc2c1c(=O)n(CCC#N)c(=O)n2C,1,10%[38.3 µM],-8%,-5%,18µM*,-123*
Cc1ccc(-n2c(C)cc(/C=N/NC(=O)Cn3c4ccccc4c(=O)c4ccccc43)c2C)cc1,.,2%,.,-3%,?,0
CCN1/C(=C/c2ccc3cc(C)ccc3[n+]2CC)Sc2ccccc21,.,-19%,.,-4%,-9%,-93*
O=C(CSc1nc2ccccc2nc1SCC(=O)N1CCCCC1)N1CCCCC1,?,.,-17%,-10%,2.5µM*,-20
COC(=O)Cn1c(=NC(=O)c2ccc(Cl)s2)sc2cc(C)ccc21,.,-27%,.,3%,?,-119*
COc1ccc(CNC(=O)Cn2cc([N+](=O)[O-])nc2C)cc1,4,-6%[38.3 µM],-1%,-15%,-5%,-86*
CC(C)N(CCNC(=O)c1ccc(Cc2nc3ccccc3[nH]2)cc1)C(C)C,.,.,.,-2%,-9%,.
O=C(Nc1cccc(-c2nc3ccccc3o2)c1)C(F)(F)F,-3,.,.,.,.,.
O=C(Nc1ccc(C2CC2(Cl)Cl)cc1)c1ccccc1Br (stereo not given),.,14%,.,5%,16µM*,-20
CC(C)N(Cc1nc(-c2ccccc2)no1)C(=O)CN1C(=O)c2ccccc2C1=O,12,8%,.,0%,-15%,-100*
COC(=O)c1cc(NC(=O)CSc2nc(C)cc(=O)[nH]2)cc(C(=O)OC)c1,5,14%[38.3 µM],3%,-8%,14µM*,35
COc1ccc(-c2cc(C(F)(F)F)nc(SCCC(=O)Nc3ccc(NC(C)=O)cc3)n2)cc1,-6,.,.,.,.,.
COc1ccc(/C=C2/SC(=O)N(CCNC(=O)C3CCCN3C(=O)c3cccs3)C2=O)cc1 (stereo not given),.,6%,.,1%,?,-100*
O=C(CCn1cccc1)NCc1ccccc1,-8,0%[38.3 µM],-6%,2%,?,-12
CC(OC(=O)c1cccnc1)C(=O)NCc1ccc2c(c1)OCO2 (stereo not given),0,.,.,1%,.,21
CCN1CCN(C(=O)c2cc3c(=O)n(C)c4ccccc4c3n2C)CC1,-9,48%[38.3 µM],-2%,1%,-8%,-19
O=C(NC(=S)Nc1ccc(N2CCOCC2)cc1)c1cncc(Br)c1,.,-2%,.,-2%,18µM*,23
